Bioassay records: PubChem, National Center for Advancing Translational Sciences (NCATS)
NPR1 antag = human Npr1 receptor antagonism; P16066; HEK293 hNpr1 GloSensor cGMP, ANP-stimulated luminescence; Potency, µM (top dose mostly 46.3 µM), hits mostly inhibitors; actives 1.6% (n = 76,000); calls by dose curve; note: nearly all actives have a fitted effect of over 60% in size
Target sequence (P16066 whole entry, looked up): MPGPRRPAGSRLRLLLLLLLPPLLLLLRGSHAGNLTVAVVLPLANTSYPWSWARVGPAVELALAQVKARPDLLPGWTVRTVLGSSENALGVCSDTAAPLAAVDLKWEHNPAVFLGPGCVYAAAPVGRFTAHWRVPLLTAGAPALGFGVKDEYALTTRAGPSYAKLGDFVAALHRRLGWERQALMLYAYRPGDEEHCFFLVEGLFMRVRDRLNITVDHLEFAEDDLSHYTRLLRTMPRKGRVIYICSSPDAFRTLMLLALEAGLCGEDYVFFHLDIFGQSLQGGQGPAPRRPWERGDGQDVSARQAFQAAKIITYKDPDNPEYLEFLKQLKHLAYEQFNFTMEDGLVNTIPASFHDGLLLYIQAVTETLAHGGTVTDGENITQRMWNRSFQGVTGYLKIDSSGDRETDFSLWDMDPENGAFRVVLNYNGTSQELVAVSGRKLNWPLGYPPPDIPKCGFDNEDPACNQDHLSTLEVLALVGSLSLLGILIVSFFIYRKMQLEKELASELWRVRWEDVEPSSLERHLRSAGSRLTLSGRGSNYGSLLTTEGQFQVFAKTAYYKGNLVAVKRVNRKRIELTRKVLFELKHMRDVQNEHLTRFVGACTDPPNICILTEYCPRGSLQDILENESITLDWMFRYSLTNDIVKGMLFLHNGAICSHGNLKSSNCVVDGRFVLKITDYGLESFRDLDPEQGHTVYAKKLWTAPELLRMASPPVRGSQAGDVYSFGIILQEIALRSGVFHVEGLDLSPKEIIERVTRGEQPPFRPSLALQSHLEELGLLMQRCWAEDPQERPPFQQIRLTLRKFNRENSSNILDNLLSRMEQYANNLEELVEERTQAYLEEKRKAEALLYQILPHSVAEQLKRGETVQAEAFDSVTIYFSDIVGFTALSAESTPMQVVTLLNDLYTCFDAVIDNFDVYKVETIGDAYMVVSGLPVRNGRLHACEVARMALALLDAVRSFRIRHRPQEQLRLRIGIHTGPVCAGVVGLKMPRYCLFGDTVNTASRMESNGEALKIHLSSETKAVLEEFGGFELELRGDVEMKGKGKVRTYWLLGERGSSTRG
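Compound pre-incubated 30 min at room temperature on GloSensor-loaded HEK293 cells stably carrying hNpr1 and the pGS-40F cGMP biosensor. Stimulation uses hNppA at 0.1 nM final; luminescence is taken at baseline and 20 min post-agonist.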
Luciferase inh = Photinus pyralis luciferase inhibition | purified P. pyralis luciferase, luminescence, biochemical | Potency, µM (top dose mostly 115 µM), most hits filed as inhibitors | actives 2.5% (n = 76,000); note: nearly all actives have a fitted effect of over 65% in size
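Luminescence read by CCD imager after adding enzyme (10nM final) to wells holding compound, titrated in qHTS. Substrates 10uM each D-luciferin and ATP; buffer 50mM Tris acetate pH 7.5, 10mM Mg acetate, Tween-20, BSA.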
NIH3T3 tox = NIH 3T3 cell cytotoxicity; NIH 3T3 viability, CellTiter-Glo ATP luminescence, 48-72 h; Potency, µM (titrated, usually from 96.7 µM), actives largely listed as inhibitors; actives 4.3% (n = 94,000); AID 1345082; note: nearly all actives have a fitted effect of over 55% in size
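Mouse fibroblast NIH 3T3 cells, 400 per well, received compound via pintool and were incubated for 48 or 72 hr prior to CellTiter-Glo ATP luminescence measurement.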
HEK293 tox = cytotoxic compounds in HEK 293 cells | HEK 293 viability, ATP luminescence (CellTiter-Glo), 48-72 h | Potency, µM (highest dose often 115 µM), actives largely listed as inhibitors | actives 6.6% (n = 94,000); note: nearly all actives have a fitted effect of over 60% in size
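Viability of HEK 293 cells, plated at 250 cells/well, was judged by cellular ATP after compound treatment for 48 or 72 hr. Luminescence was imaged 10 min after CellTiter-Glo addition at room temperature.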
Of the large screens only hits and unclear results are named; the others gave an inactive call. The list is not random: actives were taken first. Their share in the collection is about 11%. Unless noted, calls come from the whole dose curve; as a rule, active = well fitted curve in the direction sought with a large enough effect; inconclusive = small, poorly fitted or top-dose-only effect, or another doubt; inactive = no such curve, though single readings can be large; an effect the other way counts as inactive or inconclusive.

CC(=O)N1CCc2cc(S(=O)(=O)CCC(=O)N3CCCC(Cc4nncn4CC4CC4)C3)ccc21 (centres undefined)	none
O=C(CCc1ccc(-c2ccc(Cl)cc2)[nH]1)N[C@@H]1C[C@@H]2OCC[C@@H]21	NIH3T3 tox inconclusive, HEK293 tox 79µM
CNC(=O)c1cc(C)nc2onc(C3CCN(C(=O)Nc4ccccc4)CC3)c12	none (no result: NPR1 antag, Luciferase inh)
CNC(=O)c1cccc(-c2cnc(Nc3cccc(F)c3)c3c2CCO3)c1	Luciferase inh 22µM, NIH3T3 tox inconclusive, HEK293 tox inconclusive
O=C1Nc2ccccc2C12CCN(S(=O)(=O)c1cccs1)C2 (centres undefined)	NIH3T3 tox inconclusive, HEK293 tox 89µM
COc1cccc(-c2ccc(C(=O)N3CCC(C(=O)N4CCOCC4)CC3)cc2)c1	none (no result: NPR1 antag, Luciferase inh)
Cn1cccc1CN1CCC2(C1)C(=O)Nc1ccccc12 (centres undefined)	NIH3T3 tox 100µM, HEK293 tox inconclusive
Cc1noc2c(-c3cccnc3NC3CCC(O)CC3)cc(-c3ccccc3)nc12 (centres undefined)	NIH3T3 tox inconclusive, HEK293 tox inconclusive
C[S+](=O)([O-])NCc1nnc2n1C(C(=O)NCCc1ccccc1F)CC2 (centres undefined)	none (no result: NPR1 antag, Luciferase inh)
COc1ccc(F)c(CN2CCCN3CCC[C@H]3C2)c1Cl	NIH3T3 tox inconclusive, HEK293 tox inconclusive
Cc1cc(-c2ccnc(-c3nnc(C)n3CCN3CCOCC3)c2)ccn1	NIH3T3 tox 89.1µM
NC(=O)c1cccc(CN2CCC3(Cc4ccccc4N(C(=O)c4ccc(Cl)cc4)C3)C2)c1 (centres undefined)	NIH3T3 tox inconclusive, HEK293 tox 35µM (no result: NPR1 antag, Luciferase inh)
O[C@H]1CC[C@@H](Cc2cc(CN3CCOCC3)on2)O[C@@H]1CNCc1ccccc1	none
O=C(c1c(F)cccc1F)N1CCC2(CC1)N=C(c1ccc(Cl)cc1)NO2	NPR1 antag inconclusive, HEK293 tox inconclusive
CCc1ncc(-c2c(-c3ccccc3)ncn2CCCOc2cccnc2)cn1	none
COc1ccccc1-c1cnc(Nc2cc(F)cc(N3CCOCC3)c2)c2c1CCO2	NIH3T3 tox inconclusive, HEK293 tox inconclusive
COCCNc1ncc(-c2cccc(OC)c2)c2c1OCC2	Luciferase inh 18µM, NIH3T3 tox inconclusive, HEK293 tox inconclusive
Cc1ccccc1-c1[nH]nc2ncc(-c3cccc(F)c3)nc12	Luciferase inh 20µM, NIH3T3 tox inconclusive, HEK293 tox 63µM
COc1cccc(Nc2ccc3c(n2)C(C)(C(=O)NCC2CC2)CN(C)C3)c1 (centres undefined)	Luciferase inh inconclusive, NIH3T3 tox inconclusive, HEK293 tox inconclusive
O=C(Nc1ccc(C(F)(F)F)cc1)N[C@H]1[C@H](O)[C@H](O)C[C@@H]1c1ccccc1	NIH3T3 tox 79µM, HEK293 tox inconclusive
Cc1cc(C)cc(-c2ccc(CN3CCCC(N[S+](=O)([O-])c4c(C)noc4C)C3)cc2)c1 (centres undefined)	NIH3T3 tox 35µM, HEK293 tox 25µM (no result: NPR1 antag, Luciferase inh)
CCOc1ccccc1-c1noc(-c2ncn3c2COC(c2ccc(OC)cc2)C3)n1 (centres undefined)	NIH3T3 tox inconclusive, HEK293 tox inconclusive
COc1ccc(OCC(O)CN2CCC(=O)N(C/C=C/c3ccccc3)CCc3ccccc32)cc1 (centres undefined)	NIH3T3 tox inconclusive, HEK293 tox 28µM (no result: NPR1 antag, Luciferase inh)
Cc1ccccc1-c1cc(O)c2c(c1)CNCCO2	none
Cc1ccc(S(=O)(=O)N(C)C2CCOc3ccccc32)cc1 (centres undefined)	NIH3T3 tox inconclusive, HEK293 tox 100µM
CC(C)(C)CN[C@H]1C[C@@H](Cc2cc(COc3ccccc3)on2)C1(C)C	NIH3T3 tox 28.2µM, HEK293 tox 22.4µM
COC(=O)[C@@H]1Cc2c([nH]c3ccccc23)[C@H]2C[C@@H](N3CCOCC3)C[C@@H](c3ccc(OC(F)(F)F)cc3)N21	NIH3T3 tox 45µM, HEK293 tox inconclusive
COc1cccc(-c2cc(C3CCN(C(=O)Nc4cc(Cl)ccc4C)CC3)[nH]n2)c1	Luciferase inh inconclusive, NIH3T3 tox inconclusive, HEK293 tox 45µM
CCN1C(=O)C2CC3(CCN(C(=O)c4cccn4C)CC3)CN2C1=O (centres undefined)	none (no result: NPR1 antag, Luciferase inh)
